Reference: PubChem BioAssay (NCATS)
Inconclusive results are not listed. Active and inactive are the calls of the source. Calls come from the whole dose curve; as a rule, active = well fitted inhibition curve with a large enough effect; inconclusive = small, poorly fitted or top-dose-only effect; inactive = flat fitted curve, though single readings scatter.

target: Calcium and integrin-binding protein 1 (Homo sapiens) (UniProt Q99828); assay: Primary qHTS for Identification of Calcium Integrin Binding Protein 1 (CIB1) Competitor (AID 1508620); conditions: CIB1-GST / FITC-alphaIIb peptide fluorescence polarization; series mostly up to 114 µM; activity change, negative = inhibition: at the top concentration;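 note: GST tagged CIB1 binding a fluorescein labelled alphaIIb integrin peptide tracer; top concentration of the series differs between compounds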
Source text: Assay Provider: Ulhas P. Naik, PhD Sidney Kimmel Medical College Thomas Jefferson University, Philadelphia, PA Primary function of platelets is to maintain hemostasis. At the site of vascular injury, platelets adhere to adhesive proteins such as collagen and von Willebrand factor. Adherent platelets are activated and generate soluble platelet agonists such as thrombin, ADP and thromboxane A2. Following exposure of circulating platelets to these agonists, results in platelet shape change, granule secretion and activation of platelet integrin alphaIIb-beta3. Ligand binding to activated integrin alphaIIb-beta3 triggers outside-in signaling, leading to platelet aggregation, stabilization of platelet plug, and clot retraction. Upon atherosclerotic plaque rupture also causes platelet plug formation, which underlies a number of cardiovascular diseases such as myocardial infraction and stroke. A number of anti-platelet drugs such as aspirin, clopidogrel, prasugrel, vorapaxar, and eptifibatide are currently available to prevent the thrombotic complications. However, these anti-platelet agents have several limitations including inherent variability in individual responses, developing resistance, and serious bleeding side effects. For these reasons they are not suitable for long-term protection. Based on the experiences with current anti-platelet drugs, it appears that the most useful therapeutic approach is to intersect the secondary responses such as integrin outside-in signaling or recruitment of platelets by TxA2 and secreted ADP. Compounds, which can largely preserve the primary hemostatic function of platelets but inhibit secondary response will be most desired therapeutic agents for treatment of cardiovascular disease. CIB1 is a calcium integrin binding protein, which specifically interact with the alphaIIb subunit of integrin alphaIIb-beta3. Binding of CIB1 to alphaIIb regulates the outside-in signaling in platelets, which is needed for thrombus stabilization and thrombus growth. […] Therefore, we propose that discovery of a small molecule that can prevent the association of CIB1 and alphaIIb-beta3 will be a potential anti-platelet agent that can block the thrombus formation without undue effect on hemostasis. Reference: [1] Naik MU, Nigam A, Manrai P, et al. CIB1 deficiency results in impaired thrombosis: the potential role of CIB1 in outside-in signaling through integrin alpha IIb beta 3. J Thromb Haemost.
PROTOCOL TABLES SEQUENCE No. (1, 2, 3, etc.); […] (e.g., Cells, Incubation, Reagent, etc.); VALUE and DESCRIPTION. 1; Reagent; 3 uL; Protein or buffer (4/3x) 2; Compound; 46 nL; Control inhibitor / compound library 3; Time; 15 min; Room temperature incubation 4; Reagent; 1 uL; Fluorescent labeled peptide (4x) 5; Time; 1000 rpm; Centrifuge 6; Time; 15 min; Room temperature incubation 7; Detection; Ex 480/ Em 540; ViewLux Fluorescence Read NOTES (numbers refer to sequence above) 1; Protein Mixture: C1B1-GST (final concentrations of 1 uM). […] 3; Room temperature incubation. 4; Fluorescent Labeled Peptide: FITC-aIIb (final concentration of 100 nM). Sequence of alphaIIb peptide: Acetyl-[…]-FITC (purity is 95.83%). 5; Centrifuge 1000 rpm (164 g) for 15 seconds. 6; Room temperature incubation. 7; ViewLux Fluorescent Polization Read: excitation = 480(20) / emission = 540(25) S and P; FITC Dichroic mirror.
% is set by controls: 0 for no effect and ±100 for the full control effect.

Chain of Calcium and integrin-binding protein 1 (Homo sapiens) (Q99828 whole entry, looked up): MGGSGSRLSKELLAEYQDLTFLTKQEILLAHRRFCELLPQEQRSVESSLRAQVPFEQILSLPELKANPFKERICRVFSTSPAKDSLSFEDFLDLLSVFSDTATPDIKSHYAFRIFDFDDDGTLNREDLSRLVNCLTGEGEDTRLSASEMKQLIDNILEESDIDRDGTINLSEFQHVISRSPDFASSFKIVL

Compound | activity change, negative = inhibition
Cc1cc(C)c(NC(=O)CN(CC(=O)O)CC(=O)O)c(C)c1Br | -3.28% (inactive)
COc1ccc(O)cc1 | -0.284% (inactive)
Cc1c(N(C)C)c(=O)n(-c2ccccc2)n1C | 0.856% (inactive)
Cn1c([N+](=O)[O-])cnc1COC(N)=O | 1.31% (inactive)
NC(N)=NCCN1CCCCCCC1 | -2.06% [at 1.07 µM] (inactive)
CC(C)(C)NCC(O)COc1cccc2c1CCC(=O)N2 (stereo not given) | -1.77% (inactive)
CC(=O)N[C@@H](CC(C)C)C(=O)O | 2.83% (inactive)
CCc1cccc(CC)c1NC(=O)CN(CC(=O)O)CC(=O)O | 1.22% (inactive)
CC1(c2ccccc2)OC(C(=O)O)=CC1=O (stereo not given) | -1.6% (inactive)
COc1nccnc1NS(=O)(=O)c1ccc(N)cc1 | -0.142% (inactive)
NS(=O)(=O)c1cc(-c2nn[nH]n2)c(NCc2cccs2)cc1Cl | 0.556% (inactive)
CN1CCN(C(=O)C2CCCCC2)CC1 | 3.48% (inactive)
Nc1ccc(C(=O)Oc2ccccc2)c(O)c1 | -1.13% (inactive)
CC(=O)N1C[C@H](O)C[C@H]1C(=O)O | 11.4% (inactive)
O=C(O)c1ccccc1OP(=O)(O)O | 7.16% (inactive)
COc1ccccc1OCC(O)CO (stereo not given) | 1.73% (inactive)
CC(=O)Oc1cccc(C)c1 | 1.27% (inactive)
CCCNC(C)(C)COC(=O)c1ccccc1 | 0.784% (inactive)
CC(C(=O)O)c1ccc2c(c1)Cc1cccnc1O2 (stereo not given) | -0.701% (inactive)
C[N+]1(C)CCCC(OC(=O)C(O)(c2ccccc2)c2ccccc2)C1 (stereo not given) | -2.99% (inactive)

Compound | activity change, negative = inhibition
CN(C/C=C/C#CC(C)(C)C)Cc1cccc2ccccc12 | -3.21% (inactive)
C/C=C1\[C@H]2C=C(C)C[C@]1(N)c1ccc(=O)[nH]c1C2 | -1.42% (inactive)
NS(=O)(=O)c1cc(C2(O)NC(=O)c3ccccc32)ccc1Cl (stereo not given) | -2.68% (inactive)
Cc1onc(-c2ccccc2)c1-c1ccc(S(N)(=O)=O)cc1 | 3.54% (inactive)
CCC(C)(CN(C)C)OC(=O)c1ccccc1 (stereo not given) | 0.0807% (inactive)
CC(C)NC[C@@H](O)COc1ccc(CC(N)=O)cc1 | 2.3% (inactive)
COC(=O)c1ccccc1C(=O)c1ccc(OCCN2CCCCC2)cc1 | -0.665% (inactive)
Cn1cc(C(=O)[C@@H]2CCc3nc[nH]c3C2)c2ccccc21 | 0.509% (inactive)
CC(C)c1cc2c(cc1S(=O)(=O)O)[C@@]1(C)CCC[C@@](C)(C(=O)O)[C@@H]1CC2 | -3.59% (inactive)
CCOC(N)=O | 1.27% (inactive)
Cc1cc(O)cc(C)c1Cl | -2.26% (inactive)
CC[N+](CC)(CC(=O)Nc1c(C)cccc1C)Cc1ccccc1 | 2.9% (inactive)
Cc1cc(C)nc(NS(=O)(=O)c2ccc(N)cc2)n1 | -0.643% (inactive)
CCOC(=O)[C@H](CCc1ccccc1)N[C@@H](C)C(=O)N1Cc2cc(OC)c(OC)cc2C[C@H]1C(=O)O | 1.44% (inactive)
Cc1cccc(Nc2ccccc2C(=O)O)c1C | -3.91% (inactive)
CC[C@]12CCCN3CCc4c(n(c5ccccc45)[C@@](O)(C(=O)OC)C1)[C@@H]32 | 2.93% (inactive)
CCN(CC)C(=O)c1cccc(C)c1 | 6.98% (inactive)
O=C(O)c1ccc[n+]([O-])c1 | 2.32% (inactive)
Cc1cc(OI)c(C(C)C)cc1-c1cc(C(C)C)c(OI)cc1C | 9.13% (inactive)
CCN(CC)S(=O)(=O)c1ccc(C(=O)O)cc1 | 1.22% (inactive)
